For some of these results: Results with a measured potency or affinity are listed apart.

What all share (set-up): scale not given: direction of the effect not stated beside the values
The target in test [1] is Protein translocase subunit SecA (Escherichia coli (strain K12)) (UniProt P10408). The test can be described thus: Assay to Identify E. coli SecA ATPase Inhibitors. It is filed as functional. The conditions noted are these: 30 µM.
Test [2] has as its target T1, Ubiquitin-activating enzyme e1, putative (Leishmania donovani (strain BPK282A1)) (UniProt E9BSI1).
T1 sequence (whole entry): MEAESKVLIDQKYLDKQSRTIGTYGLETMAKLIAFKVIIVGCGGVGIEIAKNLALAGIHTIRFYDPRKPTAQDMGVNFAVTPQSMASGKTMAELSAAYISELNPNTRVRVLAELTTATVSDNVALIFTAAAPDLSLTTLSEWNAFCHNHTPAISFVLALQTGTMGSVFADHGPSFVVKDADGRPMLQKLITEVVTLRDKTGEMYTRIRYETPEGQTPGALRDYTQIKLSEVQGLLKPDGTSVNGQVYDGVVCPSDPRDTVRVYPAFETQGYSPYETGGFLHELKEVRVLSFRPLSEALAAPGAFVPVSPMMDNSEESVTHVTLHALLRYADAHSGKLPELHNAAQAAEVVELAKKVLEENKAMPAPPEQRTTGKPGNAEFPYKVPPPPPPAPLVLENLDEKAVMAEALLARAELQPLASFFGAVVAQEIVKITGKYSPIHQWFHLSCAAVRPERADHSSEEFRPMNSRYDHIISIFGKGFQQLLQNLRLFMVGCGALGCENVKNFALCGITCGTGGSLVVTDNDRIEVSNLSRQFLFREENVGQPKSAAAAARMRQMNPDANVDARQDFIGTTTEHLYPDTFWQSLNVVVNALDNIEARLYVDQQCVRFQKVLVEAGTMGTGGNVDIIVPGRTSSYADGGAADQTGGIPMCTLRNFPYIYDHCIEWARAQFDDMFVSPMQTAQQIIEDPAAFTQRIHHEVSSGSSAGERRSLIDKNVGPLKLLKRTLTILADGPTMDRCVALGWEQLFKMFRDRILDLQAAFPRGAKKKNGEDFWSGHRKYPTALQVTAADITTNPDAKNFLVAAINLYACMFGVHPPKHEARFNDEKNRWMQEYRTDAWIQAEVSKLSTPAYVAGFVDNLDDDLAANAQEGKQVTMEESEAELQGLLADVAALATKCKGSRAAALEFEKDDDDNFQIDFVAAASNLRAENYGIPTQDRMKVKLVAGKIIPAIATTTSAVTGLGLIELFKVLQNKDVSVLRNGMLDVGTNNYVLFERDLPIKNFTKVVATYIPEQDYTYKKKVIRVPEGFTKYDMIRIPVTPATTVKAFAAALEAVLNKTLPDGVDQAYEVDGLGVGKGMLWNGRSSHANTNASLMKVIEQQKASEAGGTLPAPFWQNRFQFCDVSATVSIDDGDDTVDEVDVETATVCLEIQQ
The test can be described thus: Leishmania donovani Ubiquitin Activating Enzyme (LdE1). Type of test: functional. The conditions noted are these: 30 µM.

Test [3] has as its target Sialic acid-binding Ig-like lectin 9 (Homo sapiens) (UniProt Q9Y336). The test can be described thus: Hs-Siglec9 ALPHAscreen SOP 20170721. The note with it: 10 µM. (Alpha assays give light when donor and acceptor beads are brought close together.)
In another test the test system is Trypanosoma cruzi. Nature of the test: Trypanosoma cruzi phosphomannomutase and mannose-1-phosphate guanylyltransferase assay. It is filed as functional. The note with it: 10 µM.
Test [4] has as its target T2, Arginase-2, mitochondrial (Homo sapiens) (UniProt P78540).
T2 sequence (whole entry): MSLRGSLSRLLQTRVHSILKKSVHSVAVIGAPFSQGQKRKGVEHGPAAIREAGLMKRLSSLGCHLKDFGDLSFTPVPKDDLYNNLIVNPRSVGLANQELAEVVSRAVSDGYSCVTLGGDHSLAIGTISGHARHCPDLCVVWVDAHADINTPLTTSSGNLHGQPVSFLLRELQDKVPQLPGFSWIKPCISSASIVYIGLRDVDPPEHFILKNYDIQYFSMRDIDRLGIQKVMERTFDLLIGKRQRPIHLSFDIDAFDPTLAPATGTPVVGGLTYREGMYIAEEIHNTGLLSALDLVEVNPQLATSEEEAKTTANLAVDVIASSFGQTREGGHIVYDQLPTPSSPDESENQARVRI
Nature of the test: in vitro enzyme assay to detect the production of urea directly proportional to the activity of Arginase II. Also: in the data most compounds retested in dose-response had high values. It is filed as functional. The conditions noted are these: 33.3 µM.

The target of test [5] is T3, Proteasome subunit beta (Trypanosoma cruzi) (UniProt O96673).
T3 sequence (whole entry): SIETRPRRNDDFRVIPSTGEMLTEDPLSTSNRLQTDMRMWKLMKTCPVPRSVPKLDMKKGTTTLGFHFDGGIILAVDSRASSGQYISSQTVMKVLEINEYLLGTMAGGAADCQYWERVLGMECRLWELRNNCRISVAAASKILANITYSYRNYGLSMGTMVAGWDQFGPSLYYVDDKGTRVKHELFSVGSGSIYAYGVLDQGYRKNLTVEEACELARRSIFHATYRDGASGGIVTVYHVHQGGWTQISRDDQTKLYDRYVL
The test can be described thus: Trypanosoma cruzi proteasome chymotrypsin-like activity (TcProtChymo) assay. Also: in the data most compounds retested in dose-response had high values. Type of test: functional. The note with it: 9.37 µM.

The species named for another test is Homo sapiens. Nature of the test: To identify inhibition of the IFN signalling (Jak-Stat) pathway via expression of an eGFP reporter gene under the control of an IFN-stimulated response element (ISRE) containing MxA promoter. Type of test: functional. The note with it: 30 µM. In general terms: In a reporter assay the amount or activity of a reporter protein is the signal.

Test [6] addresses T4, Tyrosyl-tRNA synthetase, putative (Trypanosoma cruzi (strain CL Brener)) (UniProt Q4DSP6).
T4 sequence (whole entry): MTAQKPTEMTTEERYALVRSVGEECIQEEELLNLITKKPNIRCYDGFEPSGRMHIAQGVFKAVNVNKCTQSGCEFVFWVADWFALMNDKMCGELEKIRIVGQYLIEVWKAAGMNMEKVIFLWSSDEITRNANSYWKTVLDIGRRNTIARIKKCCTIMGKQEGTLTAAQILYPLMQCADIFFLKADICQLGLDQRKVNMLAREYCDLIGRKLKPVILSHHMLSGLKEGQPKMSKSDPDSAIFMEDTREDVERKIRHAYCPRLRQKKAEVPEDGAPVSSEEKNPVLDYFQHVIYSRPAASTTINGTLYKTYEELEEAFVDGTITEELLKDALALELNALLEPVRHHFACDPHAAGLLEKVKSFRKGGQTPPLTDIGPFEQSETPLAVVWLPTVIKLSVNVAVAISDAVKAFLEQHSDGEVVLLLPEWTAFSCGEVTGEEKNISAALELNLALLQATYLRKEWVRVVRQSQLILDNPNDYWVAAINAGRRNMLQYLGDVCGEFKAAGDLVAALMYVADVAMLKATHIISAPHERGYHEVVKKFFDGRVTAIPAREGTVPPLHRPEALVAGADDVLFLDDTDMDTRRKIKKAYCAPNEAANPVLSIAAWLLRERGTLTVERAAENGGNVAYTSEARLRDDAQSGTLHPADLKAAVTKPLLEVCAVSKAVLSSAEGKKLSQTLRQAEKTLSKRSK
The test can be described thus: Trypanosoma cruzi tyrosyl tRNA synthetase (TcYRS) _High Tyrosine SOP. Also: in the data most compounds retested in dose-response had high values. The note with it: 30 µM. It is filed as functional.

The target of test [7] is T4, Tyrosyl-tRNA synthetase, putative (Trypanosoma cruzi (strain CL Brener)). The test can be described thus: Trypanosoma cruzi tyrosyl tRNA synthetase (TcYRS) SOP. Type of test: functional. The conditions noted are these: 30 µM.
Test [8] has as its target Chromo domain-containing protein 1 (Saccharomyces cerevisiae (strain ATCC 204508 / S288c) (Baker's yeast)) (UniProt P32657). The test can be described thus: ScCHD-1 Enzyme Inhibition Assay. Also: in the data most compounds retested in dose-response had high values. The note with it: 30 µM. Type of test: functional.

Chain of Sialic acid-binding Ig-like lectin 9 (Homo sapiens) (Q9Y336 whole entry): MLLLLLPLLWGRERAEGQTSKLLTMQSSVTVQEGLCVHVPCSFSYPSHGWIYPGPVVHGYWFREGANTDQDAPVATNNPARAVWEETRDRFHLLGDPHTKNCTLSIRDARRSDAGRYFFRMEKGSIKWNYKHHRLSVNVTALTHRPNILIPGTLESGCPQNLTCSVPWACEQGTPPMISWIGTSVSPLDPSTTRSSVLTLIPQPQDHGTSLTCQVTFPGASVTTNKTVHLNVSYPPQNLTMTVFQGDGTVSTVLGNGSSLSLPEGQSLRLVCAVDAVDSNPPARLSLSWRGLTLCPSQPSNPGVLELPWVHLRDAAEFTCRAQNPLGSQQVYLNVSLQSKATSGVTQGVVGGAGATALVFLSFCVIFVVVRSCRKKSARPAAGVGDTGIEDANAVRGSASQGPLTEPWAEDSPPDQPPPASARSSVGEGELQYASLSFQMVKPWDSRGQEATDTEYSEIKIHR
Chain of Chromo domain-containing protein 1 (Saccharomyces cerevisiae (strain ATCC 204508 / S288c) (Baker's yeast)) (P32657 whole entry, the tested form may be a part): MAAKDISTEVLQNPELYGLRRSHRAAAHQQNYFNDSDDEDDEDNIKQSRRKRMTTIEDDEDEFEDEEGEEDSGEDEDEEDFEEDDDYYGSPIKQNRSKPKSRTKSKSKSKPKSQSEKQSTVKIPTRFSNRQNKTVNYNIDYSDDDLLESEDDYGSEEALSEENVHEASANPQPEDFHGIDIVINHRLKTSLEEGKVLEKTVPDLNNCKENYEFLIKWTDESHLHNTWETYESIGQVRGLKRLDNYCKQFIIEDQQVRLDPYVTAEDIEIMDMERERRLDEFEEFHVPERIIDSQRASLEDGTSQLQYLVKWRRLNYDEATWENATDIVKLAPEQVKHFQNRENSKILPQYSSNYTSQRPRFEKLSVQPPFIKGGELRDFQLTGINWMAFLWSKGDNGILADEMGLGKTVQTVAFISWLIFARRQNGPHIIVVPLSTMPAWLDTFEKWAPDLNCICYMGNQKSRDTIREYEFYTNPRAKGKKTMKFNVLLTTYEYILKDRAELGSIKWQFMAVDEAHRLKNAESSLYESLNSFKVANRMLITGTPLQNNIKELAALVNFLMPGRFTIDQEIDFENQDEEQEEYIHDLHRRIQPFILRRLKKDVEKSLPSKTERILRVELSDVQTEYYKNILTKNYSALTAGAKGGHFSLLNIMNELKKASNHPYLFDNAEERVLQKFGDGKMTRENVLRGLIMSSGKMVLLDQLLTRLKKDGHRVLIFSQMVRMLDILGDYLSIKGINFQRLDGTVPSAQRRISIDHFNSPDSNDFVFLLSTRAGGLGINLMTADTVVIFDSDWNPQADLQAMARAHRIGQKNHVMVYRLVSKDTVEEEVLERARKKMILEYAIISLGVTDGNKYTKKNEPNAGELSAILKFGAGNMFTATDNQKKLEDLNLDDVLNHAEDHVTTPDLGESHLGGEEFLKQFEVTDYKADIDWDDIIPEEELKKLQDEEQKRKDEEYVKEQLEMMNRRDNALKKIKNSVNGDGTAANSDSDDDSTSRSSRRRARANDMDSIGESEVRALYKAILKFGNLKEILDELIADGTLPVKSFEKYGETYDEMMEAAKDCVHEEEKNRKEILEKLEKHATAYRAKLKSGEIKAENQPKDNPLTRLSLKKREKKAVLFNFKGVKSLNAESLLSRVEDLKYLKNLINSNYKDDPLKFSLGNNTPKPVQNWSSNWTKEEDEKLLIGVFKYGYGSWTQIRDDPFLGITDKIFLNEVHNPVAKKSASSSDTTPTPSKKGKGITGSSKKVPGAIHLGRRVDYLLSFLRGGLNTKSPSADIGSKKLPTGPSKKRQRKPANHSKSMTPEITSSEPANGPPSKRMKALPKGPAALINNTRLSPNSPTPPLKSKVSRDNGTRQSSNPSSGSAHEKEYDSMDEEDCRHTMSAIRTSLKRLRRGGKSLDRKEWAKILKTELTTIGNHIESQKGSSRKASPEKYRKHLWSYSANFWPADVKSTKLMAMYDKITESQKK
Chain of Protein translocase subunit SecA (Escherichia coli (strain K12)) (P10408 whole entry): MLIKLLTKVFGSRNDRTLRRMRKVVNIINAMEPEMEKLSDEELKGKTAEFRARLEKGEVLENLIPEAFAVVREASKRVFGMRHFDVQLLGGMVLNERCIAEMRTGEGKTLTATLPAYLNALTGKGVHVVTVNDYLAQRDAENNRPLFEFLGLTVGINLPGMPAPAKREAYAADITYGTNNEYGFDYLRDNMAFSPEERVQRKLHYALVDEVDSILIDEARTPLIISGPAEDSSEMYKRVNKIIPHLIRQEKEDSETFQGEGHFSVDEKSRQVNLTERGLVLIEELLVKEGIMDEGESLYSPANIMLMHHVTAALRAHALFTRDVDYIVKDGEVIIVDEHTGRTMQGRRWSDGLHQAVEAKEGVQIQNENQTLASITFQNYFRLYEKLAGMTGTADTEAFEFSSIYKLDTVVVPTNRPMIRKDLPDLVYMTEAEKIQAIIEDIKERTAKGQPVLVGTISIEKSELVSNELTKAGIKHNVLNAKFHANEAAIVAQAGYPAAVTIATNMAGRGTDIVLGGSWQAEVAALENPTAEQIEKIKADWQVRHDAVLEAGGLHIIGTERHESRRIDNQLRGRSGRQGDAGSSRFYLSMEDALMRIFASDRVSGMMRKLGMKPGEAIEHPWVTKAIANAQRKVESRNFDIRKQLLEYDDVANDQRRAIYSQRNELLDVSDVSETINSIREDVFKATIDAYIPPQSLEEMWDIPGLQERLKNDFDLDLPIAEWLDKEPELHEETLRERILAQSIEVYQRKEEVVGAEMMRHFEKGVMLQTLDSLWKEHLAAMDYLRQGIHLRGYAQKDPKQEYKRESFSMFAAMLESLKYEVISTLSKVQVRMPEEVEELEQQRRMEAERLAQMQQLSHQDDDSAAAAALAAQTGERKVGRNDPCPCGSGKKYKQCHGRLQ

For `CCN1CCN(c2ccc(CNC(=O)c3ccc(Cl)o3)cn2)CC1`, the Percent Effect in [1] is -0.96%; in test [2], 21.3%; in [3], -3.96%; with Trypanosoma cruzi it was 2.41%; in test [4], 6.21%; in test [5], 18.4%. Further, the Percent Effect in the test listed under Homo sapiens was 0.841%; in test [6], 7.89%; in test [7], 15.4%; in test [8] it was -10.4%.

Regarding `CCc1n[nH]c(C2CN(C(=O)c3ncoc3C(C)C)CCO2)n1` (stereo not given), the Percent Effect in test [1] was 1.99%; in [2], 15.6%; in test [3] it was 8.33%; in the test with Trypanosoma cruzi, -0.746%; in test [4] it was -2.25%; in test [5], 2.46%. Moreover, the Percent Effect was 17.6% in the test listed under Homo sapiens, 2.94% in test [6], 18.8% in [7] and -8.96% in test [8].

For the compound `Cc1cc(NC(=O)NCC(C)N2CCc3ccccc32)no1` (stereo not given), the Percent Effect in [1] was -4.79%; in test [2] it was 26%; in [3], 2.28%; in the test on Trypanosoma cruzi it was -3.54%; in test [4] it was 1.02%; in [5], 5.96%. For the same compound, the Percent Effect in the test listed under Homo sapiens is -2.59%; in [6] it was 12.8%; in test [7] it was 21.2%; in [8], -6.91%.

In the case of `NC(=O)CN1CCC(NC(=O)Nc2nccs2)CC1`, the Percent Effect in [1] is -1.25%; in [2], 15.4%; in test [3] it was -19.1%; in the test with Trypanosoma cruzi, 9.11%; in [4], -0.82%; in test [5], 13.1%. Moreover, the Percent Effect in the test filed under Homo sapiens is 5.92%; in [6], 1.44%; in test [7], 20.5%; in [8], -8.95%.

In the case of `CN(Cc1cccc(F)c1)C(=O)CN1CCOC(Cn2cccn2)C1` (stereo not given), the Percent Effect in test [1] was 0.367%; in test [2], 0%; in [3] it was 7.99%; with Trypanosoma cruzi it was 0.933%; in test [4], 0.615%; in test [5], 3.86%. Also, the Percent Effect in the test filed under Homo sapiens is 8.18%; in test [6], 3.92%; in test [7] it was 9.41%; in test [8], -0.994%.

Consider `Cc1ccccc1CC(=O)N(C)C1CCN(c2ccccn2)CC1`, for which the Percent Effect in [1] was -6.18%; in test [2], 10.7%; in test [3], 3.6%; in the test with Trypanosoma cruzi it was 5.22%; in test [4] it was -1.33%; in test [5] it was 15%. Also, the Percent Effect in the test filed under Homo sapiens was 6.38%; in test [6] it was 5.79%; in test [7], 12.8%; in [8], -17.5%.

`CN(C)CCN1CCCC12CCN(C(=O)c1cnccn1)CC2`: the Percent Effect in test [1] is -2.79%; in test [2], 11.7%; in test [3] it was 2.72%; in the test on Trypanosoma cruzi, 2.81%; in [4] it was 4.57%; in [5], 3.69%. Moreover, the Percent Effect is 0.368% in the test filed under Homo sapiens, 7.73% in [6], 15% in [7] and -6.82% in test [8].

Source of the values: ChEMBL document CHEMBL3988442, “University of Dundee, Small-Polar-MMV Screening Library” (2021).
